The structures appear in SMILES notation. Several values for one entry are separate records, joined by “and”; a condition that tells them apart may be missing. Equal values may be shown once. Where a structure was tested more than once in an assay, its records may differ in their call. Activity calls are given as the source filed them. Unless noted, the call rests on the fitted dose curve; in most records, active means well fitted curve in the direction sought with a large enough effect in the repeat runs; inconclusive means weak or mixed curves; inactive means no such curve, though single readings can be large; an effect the other way counts as inactive or inconclusive.

The nature of assay [1]: qHTS assay to identify small molecule antagonists of the glucocorticoid receptor (GR) signaling pathway - cell viability counter screen (AID 720693). Further: nearly all actives have a fitted effect of over 55% in size. Further: potency means the concentration at half of the fitted maximal effect.
Assay [2] can be described thus: qHTS assay for identifying genotoxic compounds that show differential cytotoxicity against isogenic chicken DT40 cell lines with known DNA damage response pathways - wild type cell line (AID 743012). Further: nearly all actives have a fitted effect of over 60% in size. Further: potency means the concentration at half of the fitted maximal effect. Put shortly: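 Cytotoxicity in repair-proficient parental chicken DT40 cells serves as the comparator for Rad54/Ku70- and Rev3-deficient lines. Cells were exposed to compounds for 40 h at 37 C/5% CO2, and ATP-based luminescence (CellTiter-Glo) measured viability.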
For orientation: In qHTS, concentration-response curves come from the screen itself.

Assay [3] is described as follows: qHTS assay for identifying genotoxic compounds that show differential cytotoxicity against isogenic chicken DT40 cell lines with known DNA damage response pathways - Rev3 mutant cell line (AID 743014). Further: nearly all actives have a fitted effect of over 55% in size. Further: potency means the concentration at half of the fitted maximal effect.
Assay [4] can be described thus: qHTS assay for identifying genotoxic compounds that show differential cytotoxicity against isogenic chicken DT40 cell lines with known DNA damage response pathways - Rad54/Ku70 mutant cell line (AID 743015). Further: nearly all actives have a fitted effect of over 60% in size. Further: potency means the concentration at half of the fitted maximal effect.
Assay [5] is described as follows: qHTS assay to identify small molecule antagonists of the androgen receptor (AR) signaling pathway - cell viability counter screen (AID 743033; further: nearly all actives have a fitted effect of over 45% in size; further: potency means the concentration at half of the fitted maximal effect).
Assay [6] can be described thus: qHTS assay to identify small molecule antagonists of the androgen receptor (AR) signaling pathway using the MDA cell line - cell viability counter screen (AID 743041; further: nearly all actives have a fitted effect of over 45% in size; further: potency means the concentration at half of the fitted maximal effect). Put shortly:
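Compound exposure lasted 16 h at 37C in MDA-kb2 AR-luc cells stimulated with R1881. Protease-based CellTiter-Fluor reagent was applied for the final 30 min and fluorescence measured.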

A short description of assay [7]: qHTS assay to identify small molecule antagonists of the thyroid receptor (TR) signaling pathway - cell viability counter screen (AID 743064). Further: nearly all actives have a fitted effect of over 50% in size. Further: potency means the concentration at half of the fitted maximal effect. Put shortly: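 Rat GH3 pituitary tumor cells stably expressing two TR response elements driving luciferase were plated, rested 4 h, then dosed with library compounds and T3 (1 nM final). After 23.5 h at 37 °C, CellTiter-Fluor was added for 30 min and fluorescence recorded.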

Assay [8] can be described thus: qHTS assay to identify small molecule antagonists of the thyroid receptor (TR) signaling pathway (AID 743065). Further: nearly all actives have a fitted effect of over 55% in size. Further: potency means the concentration at half of the fitted maximal effect. Put shortly: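 GH3.TRE-Luc rat pituitary cells (two TREs driving luciferase) were dosed with compound, then stimulated with 1 nM T3 (final) for 23.5 h at 37 C. ONE-Glo luminescence was the read-out, with CellTiter-Fluor fluorescence as the cytotoxicity counter-screen.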

For assay [9], the system named is thyroid hormone receptor (rat, GH3 cells). Description: qHTS assay to identify small molecule agonists of the thyroid receptor (TR) signaling pathway (AID 743066; calls by dose curve).
Assay [10] addresses Estrogen receptor (Homo sapiens) (UniProt P03372). Briefly: qHTS assay to identify small molecule antagonists of the estrogen receptor alpha (ER-alpha) signaling pathway (AID 743069; active means well fitted curve in the direction sought with a large enough effect in the signal ratio in the repeat runs, not every such curve was filed as active; inconclusive means weak or mixed curves, or effect the other way; inactive means no such curve, though single readings can be large or run the other way; the % refers to the signal ratio; further: potency means the concentration at half of the fitted maximal effect). Put shortly: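 In this cell-based reporter format, GripTite HEK293 cells harbouring ER-alpha-UAS-bla were grown overnight with 2% charcoal-stripped FBS, dosed with DMSO-dissolved compounds, then challenged with 17beta-estradiol. After 18 hr at 37C, beta-lactamase activity was detected by FRET fluorescence.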

Assay [11] is described as follows: qHTS assay to identify small molecule antagonists of the estrogen receptor alpha (ER-alpha) signaling pathway - cell viability counter screen (AID 743074; calls by dose curve; further: nearly all actives have a fitted effect of over 45% in size; further: potency means the concentration at half of the fitted maximal effect).
The target in assay [12] is Estrogen receptor (Homo sapiens) (UniProt P03372). Briefly: qHTS assay to identify small molecule agonists of the estrogen receptor alpha (ER-alpha) signaling pathway (AID 743075; calls by dose curve; further: potency means the concentration at half of the fitted maximal effect).
For assay [13] the target is unchanged. Description: qHTS assay to identify small molecule agonists of the estrogen receptor alpha (ER-alpha) signaling pathway using the BG1 cell line (AID 743079). Further: nearly all actives have a fitted effect of over 20% in size. Further: potency means the concentration at half of the fitted maximal effect. The conditions noted are these: BG1Luc4E2 cells, ERE-luciferase agonist, 22 h; activation: at 70.3 µM (top of the series).
Assay [14] is described as follows: qHTS assay to identify small molecule antagonists of the estrogen receptor alpha (ER-alpha) signaling pathway using the BG1 cell line - cell viability counter screen (AID 743081).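 Further: compound given together with 17beta-estradiol as the ER stimulus; nearly all actives have a fitted effect of over 45% in size.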 Further: potency means the concentration at half of the fitted maximal effect.
The next assay has as its target Aromatase (Homo sapiens) (UniProt P11511). Briefly: qHTS assay to identify aromatase inhibitors (AID 743083). Further: nearly all actives have a fitted effect of over 55% in size. Further: potency means the concentration at half of the fitted maximal effect.
The target of assay [15] is Androgen receptor (Homo sapiens) (UniProt P10275). Description: qHTS assay to identify small molecule antagonists of the androgen receptor (AR) signaling pathway (AID 743035; active means well fitted inhibition curve with a large enough effect in the signal ratio in the repeat runs, not every such curve was filed as active; inconclusive means weak or mixed curves, or effect the other way; inactive means no such curve, though single readings can be large or run the other way; the % refers to the signal ratio; further: potency means the concentration at half of the fitted maximal effect). Put shortly:
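Steps: seed AR-UAS-bla GripTite HEK293 cells, incubate 4 h at 37C; pin in test compound, then add agonist R1881; incubate 16 h at 37C; add LiveBLAzer B/G FRET substrate, 2 h at room temperature; read fluorescence.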

Assay [16] has the same target. Briefly: qHTS assay to identify small molecule agonists of the androgen receptor (AR) signaling pathway using the MDA cell line (AID 743040; further: nearly all actives have a fitted effect of over 20% in size). Put shortly: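 Testing was done with the MDA-kb2 AR-luc line, a human breast carcinoma stably transfected with MMTV-luciferase containing AR and GR response elements. Cells were exposed 16 h at 37C before ONE-Glo luminescence detection.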

Assay [17] shares this target. Description: qHTS assay to identify small molecule antagonists of the androgen receptor (AR) signaling pathway using the MDA cell line (AID 743042; further: nearly all actives have a fitted effect of over 55% in size; further: potency means the concentration at half of the fitted maximal effect). Put shortly:
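MDA-kb2 breast carcinoma cells carrying MMTV-luciferase (AR/GR responsive) were co-treated with compounds and the agonist R1881 for 16 h at 37C. Inhibition read as ONE-Glo luminescence; CellTiter-Fluor fluorescence measured in parallel for cytotoxicity.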

The nature of assay [18]: qHTS assay to identify small molecule antagonists of the estrogen receptor alpha (ER-alpha) signaling pathway using the BG1 cell line (AID 743080; calls by dose curve;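 further: BG1 cells stimulated with 17beta-estradiol alongside compound; nearly all actives have a fitted effect of over 25% in size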). Put shortly: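 After 5 days in phenol-red-free 10% charcoal-stripped FBS medium, BG1-Luc-4E2 cells were seeded, left 24 h at 37 C, co-treated with compounds and 17beta-estradiol for 21.5 h, then assayed for viability and luciferase.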

Assay [19] concerns the target Androgen receptor (Homo sapiens) (UniProt P10275). Description: qHTS assay to identify small molecule agonists of the androgen receptor (AR) signaling pathway (AID 743036; active means well fitted activation curve with a large enough effect in the signal ratio in the repeat runs, with a control signal flat, not every such curve was filed as active; inconclusive means weak or mixed curves, or effect the other way; inactive means no such curve, though single readings can be large or run the other way; the % refers to the signal ratio). Put shortly:
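Quantitative HTS of the Tox21 10K library in HEK293 cells bearing a stably integrated UAS-controlled beta-lactamase reporter. Compound exposure lasted 16 h at 37C. Reporter activity was detected by FRET substrate fluorescence after 2 h at room temperature.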

Sequence of Aromatase (Homo sapiens) (P11511 whole entry, looked up): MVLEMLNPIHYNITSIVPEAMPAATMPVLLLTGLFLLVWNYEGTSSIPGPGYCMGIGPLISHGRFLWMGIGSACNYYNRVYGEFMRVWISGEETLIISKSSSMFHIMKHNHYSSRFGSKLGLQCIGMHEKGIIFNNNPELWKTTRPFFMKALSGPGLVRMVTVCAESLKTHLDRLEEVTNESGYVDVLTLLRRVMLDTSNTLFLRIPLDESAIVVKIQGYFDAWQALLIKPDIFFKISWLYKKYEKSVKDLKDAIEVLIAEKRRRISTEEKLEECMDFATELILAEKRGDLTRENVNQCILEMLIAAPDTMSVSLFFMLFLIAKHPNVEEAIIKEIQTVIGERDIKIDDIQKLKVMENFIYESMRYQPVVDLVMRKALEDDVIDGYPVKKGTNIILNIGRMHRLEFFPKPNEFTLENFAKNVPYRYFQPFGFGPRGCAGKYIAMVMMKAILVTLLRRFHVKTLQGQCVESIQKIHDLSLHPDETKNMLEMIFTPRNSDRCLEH
Sequence of Estrogen receptor (Homo sapiens) (P03372 whole entry, looked up): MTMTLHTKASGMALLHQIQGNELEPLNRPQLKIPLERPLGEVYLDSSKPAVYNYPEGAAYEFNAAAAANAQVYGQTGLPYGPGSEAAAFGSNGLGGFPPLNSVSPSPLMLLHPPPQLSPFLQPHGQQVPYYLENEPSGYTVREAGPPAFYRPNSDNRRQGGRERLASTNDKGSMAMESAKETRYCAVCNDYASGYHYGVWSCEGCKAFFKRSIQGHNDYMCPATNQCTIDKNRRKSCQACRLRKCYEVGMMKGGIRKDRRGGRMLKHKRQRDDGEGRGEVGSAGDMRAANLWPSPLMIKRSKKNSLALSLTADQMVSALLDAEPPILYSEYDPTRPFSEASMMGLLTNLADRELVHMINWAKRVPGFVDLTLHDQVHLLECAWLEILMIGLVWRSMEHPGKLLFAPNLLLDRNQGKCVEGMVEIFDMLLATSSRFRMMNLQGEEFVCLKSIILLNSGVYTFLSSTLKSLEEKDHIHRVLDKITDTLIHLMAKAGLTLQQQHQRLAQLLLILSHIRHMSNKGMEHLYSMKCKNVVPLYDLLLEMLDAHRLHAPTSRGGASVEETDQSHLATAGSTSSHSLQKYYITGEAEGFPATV
Sequence of Androgen receptor (Homo sapiens) (P10275 whole entry, looked up): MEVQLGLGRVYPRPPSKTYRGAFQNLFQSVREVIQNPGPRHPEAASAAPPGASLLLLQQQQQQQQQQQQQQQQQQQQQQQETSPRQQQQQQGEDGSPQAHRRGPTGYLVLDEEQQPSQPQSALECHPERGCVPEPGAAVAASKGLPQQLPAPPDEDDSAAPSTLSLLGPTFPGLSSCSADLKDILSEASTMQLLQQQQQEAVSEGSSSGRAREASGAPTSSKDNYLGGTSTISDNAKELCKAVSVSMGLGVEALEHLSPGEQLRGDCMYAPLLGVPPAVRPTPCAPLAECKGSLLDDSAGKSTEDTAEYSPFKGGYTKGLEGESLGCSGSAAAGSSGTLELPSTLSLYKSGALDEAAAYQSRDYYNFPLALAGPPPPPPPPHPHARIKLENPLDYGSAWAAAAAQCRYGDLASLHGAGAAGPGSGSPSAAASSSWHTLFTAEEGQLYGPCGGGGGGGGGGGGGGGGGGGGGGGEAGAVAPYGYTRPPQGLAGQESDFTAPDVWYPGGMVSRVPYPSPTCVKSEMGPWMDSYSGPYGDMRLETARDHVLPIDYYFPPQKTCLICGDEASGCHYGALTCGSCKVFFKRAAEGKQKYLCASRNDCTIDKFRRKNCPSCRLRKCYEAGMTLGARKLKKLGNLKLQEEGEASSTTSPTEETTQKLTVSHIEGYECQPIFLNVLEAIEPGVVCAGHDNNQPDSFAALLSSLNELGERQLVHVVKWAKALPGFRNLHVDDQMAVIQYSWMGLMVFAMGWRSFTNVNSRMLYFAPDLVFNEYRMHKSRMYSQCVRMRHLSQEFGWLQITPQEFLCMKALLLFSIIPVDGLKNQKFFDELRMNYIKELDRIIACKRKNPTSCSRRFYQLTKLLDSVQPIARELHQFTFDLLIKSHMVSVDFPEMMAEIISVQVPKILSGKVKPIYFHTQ

On to `CC(Cl)CCl` (stereo not drawn), for which the Potency result in assay [1], in assay [2], in assay [3], in assay [4], in assay [5] and in assay [6] was “inactive” throughout. Besides, the Potency result in [7], in assay [8], in assay [9], in [10], in assay [11] and in assay [12] was “inactive” each time. The Potency entry (in [13]; in assay [14]; with Aromatase (Homo sapiens)) was “inactive” in each case.
In the case of `O=[N+]([O-])c1ccccc1-c1ccccc1`, the Potency entry in assay [1], in assay [2], in assay [3], in assay [4], in assay [5] and in [6] was “inactive” throughout. Moreover, the Potency result in assay [7], in [8], in assay [9], in assay [11], in [12] and in [14] was “inactive” throughout. The Potency entry with Aromatase (Homo sapiens) was “inactive”.
As to `N#Cc1sc2c(=O)c3ccccc3c(=O)c=2sc1C#N`, the Potency in assay [1] is 0.49 µM (active); in assay [2] it was 1.37 µM (active); in [3], 0.433 µM (active); in assay [4] it was 770 nM (active); in assay [5], 13.8 µM (active); in assay [15], 9.77 µM (active). Moreover, the Potency was 1.37 µM (active) in assay [6]; 0.306 µM (active) in assay [17]; 24.3 µM (active) in [7]; 24.3 µM (active) in [8]; 54.9 µM (active) in [11]; 27.3 µM (active) in assay [14]. For the same compound, the Potency in the assay with Aromatase (Homo sapiens) was 2.17 µM (active). Besides, in [16], the compound was called inactive. For the same compound, the Potency result in assay [9] was “inactive”.
Consider `CCCCn1cc[n+](C)c1` (tested in a mixture with another compound), for which the Potency entry in assay [1], in [2], in [3], in [4], in [5] and in assay [6] was “inactive” throughout. In addition, the Potency entry (in assay [7]; in [8]; in assay [9]; in [11]; in assay [14]; in the assay with Aromatase (Homo sapiens)) was “inactive” in each case.
`CN1[C@@H]2CC[C@H]1CC(O)C2` (stereo partly drawn): the Potency entry in [1], in [2], in assay [3], in assay [4], in assay [5] and in assay [6] was “inactive” in each case. Besides, the Potency entry in assay [7], in assay [8], in assay [9], in assay [10], in assay [11] and in assay [12] was “inactive” each time. Also, the Potency result (in [13]; in [18]; in assay [14]; with Aromatase (Homo sapiens)) was “inactive” throughout.
Turning to `COc1nc(C)nc(NC(=O)NS(=O)(=O)c2ccccc2Cl)n1`, the Potency entry in [1], in assay [2], in assay [3], in assay [4], in [5] and in [6] was “inactive” in each case. Also, the Potency entry in [7], in assay [8], in assay [9], in [10], in assay [11] and in assay [18] was “inactive” each time. Further, the Potency result (in assay [14]; in the assay with Aromatase (Homo sapiens)) was “inactive” throughout.
`Oc1ccc(Cl)c(Cl)c1`: the Potency entry in [1], in [2], in assay [3], in assay [4], in assay [5] and in assay [6] was “inactive” throughout. In addition, the Potency result (in [7]; in assay [9]; in assay [11]; in assay [14]; in the assay with Aromatase (Homo sapiens)) was “inactive” in each case. Moreover, the figures for the Potency in [8] and in assay [12] were 60.2 µM (active) and 60.7 µM [inconclusive] (active), respectively.
Consider `Nc1nc(N)nc(Cl)n1`, for which the Potency entry in assay [1], in assay [2], in assay [3], in assay [4], in assay [5] and in assay [6] was “inactive” throughout. Also, the Potency entry in assay [7], in assay [8], in assay [9], in assay [11], in assay [12] and in assay [13] was “inactive” each time. Besides, the Potency result (in assay [18]; in [14]; with Aromatase (Homo sapiens)) was “inactive” throughout.
`CCCCON=O`: the Potency entry in assay [1], in assay [2], in assay [3], in [4], in assay [5] and in assay [6] was “inactive” each time. The Potency entry (in [7]; in assay [8]; in assay [9]; in assay [11]; in assay [14]; with Aromatase (Homo sapiens)) was “inactive” throughout.
Regarding `[Cl][Hg][c]1ccccc1`, the Potency in assay [1] is 0.309 µM (active); in [2] it was 0.122 µM (active); in assay [3], 0.172 µM (active); in [4], 86.3 nM (active); in [5], 1.38 µM (active); in [6], 3.44 µM (active). Further, the Potency in assay [17] is 0.969 µM (active); in [7] it was 0.243 µM (active); in assay [8], 0.0863 µM (active); in assay [11] it was 12.3 µM (active); in assay [12], 4.36 µM [fluorescent] (active); in assay [14], 30.6 µM (active). Also, in the assay with Aromatase (Homo sapiens), the Potency was 1.37 µM (active). In addition, the call in assay [16] was inactive.
Regarding `CC(C)Br`, the Potency entry in assay [1], in assay [2], in assay [3], in assay [4], in assay [5] and in assay [6] was “inactive” each time. Besides, the Potency result in [7], in assay [8], in assay [9], in assay [11], in [12] and in assay [13] was “inactive” throughout. The Potency result (in assay [14]; in the assay with Aromatase (Homo sapiens)) was “inactive” in each case.
For `NC(=O)C(Cl)Cl`, the Potency entry in assay [1], in assay [2], in [3], in [4], in [5] and in assay [6] was “inactive” in each case. Moreover, the Potency entry (in assay [7]; in [8]; in assay [9]; in assay [11]; in [14]; with Aromatase (Homo sapiens)) was “inactive” throughout.
For the compound `CCOC(=O)Cc1ccccc1`, the Potency result in assay [1], in assay [2], in assay [3], in assay [4], in [5] and in assay [15] was “inactive” throughout. Moreover, the Potency result in assay [6], in assay [17], in assay [7], in assay [9], in assay [10] and in assay [11] was “inactive” in each case. Also, the Potency entry (in assay [12]; in assay [13]; in assay [18]; in assay [14]; in the assay with Aromatase (Homo sapiens)) was “inactive” throughout. Also, the result in assay [19] and in [16] was inactive.
Consider `C[C@]12C/C(=C/O)C(=O)C[C@@H]1CC[C@@H]1[C@@H]2CC[C@@]2(C)[C@H]1CC[C@]2(C)O`, for which the Potency in assay [1] was 49.4 µM (active); in assay [2] it was 29.8 µM (active); in [3], 49 µM (active); in assay [4], 13.3 µM (active) and 15.5 µM (active); in [5], “inactive and 44.1 µM (active)”; in [7], “inactive and 61.7 µM (active)”. The Potency in [8] was 29.8 µM (active) and 55 µM (active); in assay [12], 674 nM [inconclusive] (active) and 783 nM [inconclusive] (active); in assay [13], 211 nM (active) and 97.8 nM (active). Moreover, the Potency entry (in [6]; in assay [9]; in [10]; in assay [11]; in assay [14]; with Aromatase (Homo sapiens)) was “inactive” throughout.
With `CN(C)c1ccc(N)cc1`, the Potency result in [1], in assay [17], in [9] and in assay [12] was “inactive” in each case. Further, the Potency is 29.9 µM (active) in [2]; 21.2 µM (active) in assay [3]; 26600 nM (active) in assay [4]; 42.6 µM (active) in [5]; 24 µM (active) in [15]; 59.6 µM (active) in [6]. Also, the results for the Potency in assay [7], in [10] and in assay [13] were 59.6 µM (active), 60.2 µM [inconclusive] (active) and 7.51 µM (active), respectively. Further, the compound was classed as inactive in assay [19].

(Values after PubChem BioAssay (Tox21).)
